This note sets out measurements from paper PMC5540273 (PLoS ONE, 2017).
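Note: KINOMEscan kinase panel screen.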

The first assay deals with T1, TIE2.
T1 construct: gene TEK
The following applies: concentration: 1 μM,replicates: in singlicate; n = 1.
As for `CN1CCN(CCCNc2nccc(-c3c(-c4ccc(F)cc4)nn4cc(C(N)=O)ccc34)n2)CC1` [GW622475], the “%Inh” value is reported as 0%.
The same measure, in the same setting: with `C[C@@H]1CNc2c(sc3ccc4nc(-c5ccc(O)cc5)ccc4c23)C(=O)N1` the figure was 25%; with `CCn1c(-c2nonc2N)nc2cncc(Br)c21` [SB-738004], 0%; with `C[C@@H]1CCN(C(=O)N2CCCC2)C[C@@H]1N(C)c1ncnc2[nH]ccc12`, 10%.
Still for that read-out and setting: under `CS(=O)c1ccc(-c2coc3ccc(-c4n[nH]c(=O)o4)cc23)cc1` (centres unmarked) stands 10%.
As to `CCn1c(-c2nonc2N)nc2cncc(CNC3CCNCC3)c21.Cl` [SB-747651], the “%Inh” value is reported as 0%.
Still for that read-out and setting: with `C[C@@H](Oc1cc(-n2cnc3cc(-c4cnn(C)c4)ccc32)sc1C(N)=O)c1ccccc1Cl` [GSK580432] the figure was 82%.
`CN1CCN(CCNc2nc3cc(Oc4ccc(NC(=O)Nc5cc(C(F)(F)F)ccc5F)cc4)ccc3[nH]2)CC1.Cl.Cl` [GW768504]: the “%Inh” value was 60%.
On the same count and under the same terms, under `CCNCC(Cc1ccccc1)NC(=O)c1cc(Br)c(-c2ccnc3[nH]ccc23)s1.Cl.Cl` (centres unmarked) [GSK1383280] stands 0%; under `CCCC(=O)Nc1n[nH]c2ncccc12` [SB-601436], 0%; under `COc1cccc(C2=C(Nc3cccc(Cl)c3)C(=O)NC2=O)c1` [SB-341556], 0%.
`C[C@@H]1CNc2c(sc3ccc4nc(-c5ccncc5)ccc4c23)C(=O)N1`: the “%Inh” value amounted to 0%.
In the case of `CC(=O)c1c(-c2ccncc2)[nH]c(-c2ccncc2)c1C` [GW493036], the “%Inh” value came to 1%.
The same measure, in the same setting: under `CCN1CCN(CCCC(=O)Nc2n[nH]c3nc(-c4ccc(O)cc4)c(Br)cc23)CC1` [SB-731579] stands 0%; under `O=c1[nH]cc(-c2ccc(O)cc2)c2sc(-c3ccncc3)cc12` [GSK1033723], 89%.
For the molecule `Nc1nccc(-c2ccc3c(N)n[nH]c3c2)n1` [GSK1034945], the “%Inh” value was determined as 0%.
The same measure, in the same setting: under `COC(=O)c1cccc(NC(=O)NC2CCN(c3ccnc(NCc4ccc(F)cc4)n3)CC2)c1` [GSK1379860] stands 0%.
`COc1cc2nccc(Nc3ccc(Oc4ccccc4)cc3)c2cc1OC.Cl` [GI261656]: the “%Inh” value is reported as 0%.
For the molecule `Cn1ccc2ncnc(Oc3ccc(NC(=O)Nc4cccc(C(F)(F)F)c4)c(Cl)c3)c21`, the “%Inh” value is on record as 94.8%.
The same measure, in the same setting: with `CNC(=O)c1ccccc1Nc1nc(Nc2cccc(CS(C)(=O)=O)c2)ncc1C.O=CO` [GSK1520489] the figure was 95%; with `Cc1cccc2c(-c3ccncc3)c(-c3ccc(F)cc3)nn12.Cl` [GW461487], 0%; with `Cc1nnc(-c2ccc3occ(-c4ccc(S(C)=O)cc4)c3n2)o1` (centres unmarked), 0%.
On the same count and under the same terms, under `OCCn1cc(-c2cnc3nnn(Cc4ccc5ncccc5c4)c3n2)cn1` stands 0%; under `COC(=O)c1cccc(NC(=O)NC2CCN(c3ccnc(Nc4cc(OC)c(OC)c(OC)c4)n3)C2)c1` (centres unmarked) [GSK1379767], 4%.
On the same count and under the same terms, under `O=C(Nc1cccc(C(F)(F)F)c1)c1cccc(Oc2ccc3nccn3n2)c1` stands 0%; under `Cc1cccc(-c2nc(Nc3ccncc3)c3sccc3n2)n1` [GW869641], 38%; under `COc1cc2ncn(-c3cc(OCC4CCCCC4)c(C(N)=O)s3)c2cc1OC` [GSK204559], 0%.
As for `Cn1cc(-c2cccc3c(N)c(C(N)=O)nnc23)cn1`, the “%Inh” value is on record as 1%.
As for `NC(=O)Nc1sc(-c2ccc(F)cc2)cc1C(N)=O` [GW789449], the “%Inh” value was determined as 12%.
On to `c1ccc(Oc2ccc(Nc3ccnc4ccc(-c5ccccn5)cc34)cc2)cc1` [GW407034], for which the “%Inh” value is recorded as 2%.
Take `Cn1ccc2ncnc(Oc3ccc(NC(=O)Nc4cnn(C(C)(C)C)c4)c(Cl)c3)c21`: the “%Inh” value amounted to 73%.
Consider `Cc1ccc(Nc2ccnc(Nc3ccc4c(c3)CS(=O)(=O)C4)n2)cc1O.Cl` [GW579362], for which the “%Inh” value was found to be 56%.
With `Cc1ccc(C(=O)Nc2ccc(Oc3ccc4nc(NC(=O)C5CC5)cn4c3)c(F)c2)c(=O)n1-c1ccccc1`, the “%Inh” value is recorded as 99.4%.
Still for that read-out and setting: under `CC(C(=O)NC1CCN(c2ccnc(Nc3ccc(F)cc3)n2)C1)c1ccc(Cl)cc1` (centres unmarked) [GSK1379713] stands 0%.
In the case of `COC(=O)Nc1nc2cc(Oc3ccc(NC(=O)Nc4cc(C(F)(F)F)ccc4Cl)cc3)ccc2[nH]1.Cl` [GW697465], the “%Inh” value is reported as 99.2%.
As to `CCOC(=O)N1CCC(n2cnc(-c3ccc(F)cc3)c2-c2ccnc(N)n2)CC1` [SB-219952], the “%Inh” value is 10%.
The same measure, in the same setting: with `Cn1ccc2ncnc(Oc3ccc(NC(=O)Nc4cc(C(C)(C)C)on4)c(Cl)c3)c21` the figure was 97.1%.

The next assay deals with TLK1. The note with it: concentration: 1 μM,replicates: in singlicate; n = 1.
Turning to `CN1CCN(CCCNc2nccc(-c3c(-c4ccc(F)cc4)nn4cc(C(N)=O)ccc34)n2)CC1` [GW622475], the “%Inh” value is on record as 39%.
Still for that read-out and setting: with `C[C@@H]1CNc2c(sc3ccc4nc(-c5ccc(O)cc5)ccc4c23)C(=O)N1` the figure was 24%; with `CCn1c(-c2nonc2N)nc2cncc(Br)c21` [SB-738004], 9%.
The same measure, in the same setting: with `C[C@@H]1CCN(C(=O)N2CCCC2)C[C@@H]1N(C)c1ncnc2[nH]ccc12` the figure was 12%; with `CS(=O)c1ccc(-c2coc3ccc(-c4n[nH]c(=O)o4)cc23)cc1` (centres unmarked), 35%.
As to `CCn1c(-c2nonc2N)nc2cncc(CNC3CCNCC3)c21.Cl` [SB-747651], the “%Inh” value is 0%.
The same measure, in the same setting: under `C[C@@H](Oc1cc(-n2cnc3cc(-c4cnn(C)c4)ccc32)sc1C(N)=O)c1ccccc1Cl` [GSK580432] stands 0%.
Turning to `CN1CCN(CCNc2nc3cc(Oc4ccc(NC(=O)Nc5cc(C(F)(F)F)ccc5F)cc4)ccc3[nH]2)CC1.Cl.Cl` [GW768504], the “%Inh” value was 0%.
Same read-out and setting: with `CCNCC(Cc1ccccc1)NC(=O)c1cc(Br)c(-c2ccnc3[nH]ccc23)s1.Cl.Cl` (centres unmarked) [GSK1383280] the figure was 18%; with `CCCC(=O)Nc1n[nH]c2ncccc12` [SB-601436], 0%; with `COc1cccc(C2=C(Nc3cccc(Cl)c3)C(=O)NC2=O)c1` [SB-341556], 38%.
Same read-out and setting: with `C[C@@H]1CNc2c(sc3ccc4nc(-c5ccncc5)ccc4c23)C(=O)N1` the figure was 0%.
Take `CC(=O)c1c(-c2ccncc2)[nH]c(-c2ccncc2)c1C` [GW493036]: the “%Inh” value turned out to be 0%.
Turning to `CCN1CCN(CCCC(=O)Nc2n[nH]c3nc(-c4ccc(O)cc4)c(Br)cc23)CC1` [SB-731579], the “%Inh” value stood at 8%.
For `O=c1[nH]cc(-c2ccc(O)cc2)c2sc(-c3ccncc3)cc12` [GSK1033723], the “%Inh” value was determined as 6%.
Consider `Nc1nccc(-c2ccc3c(N)n[nH]c3c2)n1` [GSK1034945], for which the “%Inh” value came out at 14%.
Consider `COC(=O)c1cccc(NC(=O)NC2CCN(c3ccnc(NCc4ccc(F)cc4)n3)CC2)c1` [GSK1379860], for which the “%Inh” value is on record as 0%.
Take `COc1cc2nccc(Nc3ccc(Oc4ccccc4)cc3)c2cc1OC.Cl` [GI261656]: the “%Inh” value came out at 0%.
Take `Cn1ccc2ncnc(Oc3ccc(NC(=O)Nc4cccc(C(F)(F)F)c4)c(Cl)c3)c21`: the “%Inh” value was 74%.
Same read-out and setting: under `CNC(=O)c1ccccc1Nc1nc(Nc2cccc(CS(C)(=O)=O)c2)ncc1C.O=CO` [GSK1520489] stands 22%; under `Cc1cccc2c(-c3ccncc3)c(-c3ccc(F)cc3)nn12.Cl` [GW461487], 10%.
Take `Cc1nnc(-c2ccc3occ(-c4ccc(S(C)=O)cc4)c3n2)o1` (centres unmarked): the “%Inh” value worked out at 3%.
Regarding `OCCn1cc(-c2cnc3nnn(Cc4ccc5ncccc5c4)c3n2)cn1`, the “%Inh” value is 0%.
As for `COC(=O)c1cccc(NC(=O)NC2CCN(c3ccnc(Nc4cc(OC)c(OC)c(OC)c4)n3)C2)c1` (centres unmarked) [GSK1379767], the “%Inh” value amounted to 14%.
Same read-out and setting: with `O=C(Nc1cccc(C(F)(F)F)c1)c1cccc(Oc2ccc3nccn3n2)c1` the figure was 3%.
The same measure, in the same setting: under `Cc1cccc(-c2nc(Nc3ccncc3)c3sccc3n2)n1` [GW869641] stands 0%; under `COc1cc2ncn(-c3cc(OCC4CCCCC4)c(C(N)=O)s3)c2cc1OC` [GSK204559], 6%; under `Cn1cc(-c2cccc3c(N)c(C(N)=O)nnc23)cn1`, 2%.
Regarding `NC(=O)Nc1sc(-c2ccc(F)cc2)cc1C(N)=O` [GW789449], the “%Inh” value stood at 4%.
On the same count and under the same terms, with `c1ccc(Oc2ccc(Nc3ccnc4ccc(-c5ccccn5)cc34)cc2)cc1` [GW407034] the figure was 0%; with `Cn1ccc2ncnc(Oc3ccc(NC(=O)Nc4cnn(C(C)(C)C)c4)c(Cl)c3)c21`, 17%.
As for `Cc1ccc(Nc2ccnc(Nc3ccc4c(c3)CS(=O)(=O)C4)n2)cc1O.Cl` [GW579362], the “%Inh” value is listed as 30%.
Still for that read-out and setting: under `Cc1ccc(C(=O)Nc2ccc(Oc3ccc4nc(NC(=O)C5CC5)cn4c3)c(F)c2)c(=O)n1-c1ccccc1` stands 0%.
On the same count and under the same terms, with `CC(C(=O)NC1CCN(c2ccnc(Nc3ccc(F)cc3)n2)C1)c1ccc(Cl)cc1` (centres unmarked) [GSK1379713] the figure was 0%; with `COC(=O)Nc1nc2cc(Oc3ccc(NC(=O)Nc4cc(C(F)(F)F)ccc4Cl)cc3)ccc2[nH]1.Cl` [GW697465], 0%; with `CCOC(=O)N1CCC(n2cnc(-c3ccc(F)cc3)c2-c2ccnc(N)n2)CC1` [SB-219952], 26%.
Same read-out and setting: with `Cn1ccc2ncnc(Oc3ccc(NC(=O)Nc4cc(C(C)(C)C)on4)c(Cl)c3)c21` the figure was 15%.
